uPA surface inh – qHTS for Inhibitors of Cell Surface uPA Generation. cell surface uPA generation assay, qHTS. Potency, µM (series often up to 38.3 µM), actives largely listed as inhibitors. actives 0.31% (n = 330,000); active = well fitted inhibition curve with a large enough effect; inconclusive = small, poorly fitted or top-dose-only effect; inactive = no such curve, though single readings can be large or run the other way; tested in mouse RAW 264.7 cells; also: nearly all actives have a fitted effect of over 55% in size
miR-21 reporter – qHTS Assay for Modulators of miRNAs and/orActivators of miR-21 | Potency, µM (doses to about 38.3 µM), hits mostly activators | AID 2288, 2010 | HeLa miR-21 FLuc reporter, luciferase, 48 h | 340,000 tested, under 10 active;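 also: miR-21 action dims this reporter so a rising signal means less miR-21 action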
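Luminescence from a firefly luciferase reporter carrying a miR-21 binding site downstream, stably expressed under a CMV promoter in HeLa cells that make miR-21 endogenously, reports miRNA modulation after 48 h compound exposure up to approximately 40uM final.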
TDP1 block – qHTS Assay for Inhibitors of Tyrosyl-DNA Phosphodiesterase (TDP1); actives 0.28% (n = 350,000); Potency, µM (highest dose often 130 µM), actives largely listed as inhibitors; recombinant TDP1, AlphaScreen DNA substrate cleavage; Tyrosyl-DNA phosphodiesterase 1 (Homo sapiens), Q9NUW8; also: nearly all actives have a fitted effect of over 40% in size
Target sequence (Q9NUW8 whole entry, looked up): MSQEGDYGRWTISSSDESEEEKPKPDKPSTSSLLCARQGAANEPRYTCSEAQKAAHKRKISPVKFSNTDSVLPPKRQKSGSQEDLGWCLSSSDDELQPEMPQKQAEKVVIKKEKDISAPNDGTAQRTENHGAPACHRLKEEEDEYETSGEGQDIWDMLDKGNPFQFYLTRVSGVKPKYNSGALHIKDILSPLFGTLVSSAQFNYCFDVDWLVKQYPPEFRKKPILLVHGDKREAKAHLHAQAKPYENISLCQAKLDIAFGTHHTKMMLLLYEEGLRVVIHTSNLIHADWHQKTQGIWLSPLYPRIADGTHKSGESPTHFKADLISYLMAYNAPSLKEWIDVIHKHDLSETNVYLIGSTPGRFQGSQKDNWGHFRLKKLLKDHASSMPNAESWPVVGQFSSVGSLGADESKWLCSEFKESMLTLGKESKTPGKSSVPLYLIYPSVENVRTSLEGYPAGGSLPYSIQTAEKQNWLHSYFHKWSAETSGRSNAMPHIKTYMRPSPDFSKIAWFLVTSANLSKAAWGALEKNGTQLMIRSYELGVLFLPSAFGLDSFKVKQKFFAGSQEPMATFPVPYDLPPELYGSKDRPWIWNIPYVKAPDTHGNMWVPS
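E. coli-derived human Tdp1, 1 nM final. Cpd preinc 15 min RT; substrate 15 nM final, 5 min RT; AS bead mix 10 ug/ml final, 10 min RT. Signal loss = tyrosine-FITC cleavage. No-enzyme wells = max signal.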
TDP1 cell CPT – qHTS for Inhibitors of human tyrosyl-DNA phosphodiesterase 1 (TDP1): qHTS in cells in presence of CPT. chicken DT40 Tdp1-/-;hTDP1 cells + 20 nM CPT, ATP luminescence, 48 h. Potency, µM (top dose mostly 46.2 µM), hits mostly inhibitors. actives 12% (n = 420,000); also: nearly all actives have a fitted effect of over 55% in size
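Chicken DT40 Tdp1-/- cells complemented with human TDP1, 400 cells/well, exposed to compounds plus 20 nM camptothecin for at least 48 h at 37 C; viability read as ATP content by CellTiter-Glo luminescence.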
TDP1 cell noCPT – qHTS for Inhibitors of human tyrosyl-DNA phosphodiesterase 1 (TDP1): qHTS in cells in absence of CPT | DT40 Tdp1-/- hTDP1 cells, no CPT, ATP luminescence, 48 h | Potency, µM (top dose mostly 46.2 µM), hits mostly inhibitors | actives 15% (n = 420,000); also: nearly all actives have a fitted effect of over 55% in size
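DT40 Tdp1-/-;hTDP1 cells, no CPT (DMSO vehicle only), 400 cells/well; compounds pin-transferred; ≥48 hr, 37 °C; CellTiter-Glo 30 min RT dark, luminescence read.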
A number is an active result; 0 = inactive; ? = inconclusive; - = no result shown; [ ] = remark or other dose. A selection: hits, their analogues and other compounds. The true share with any hit is near 16%. Unless noted, calls follow the shape of the dose curve; as a rule, active = well fitted curve in the direction sought with a large enough effect; inconclusive = small, poorly fitted or top-dose-only effect, or another doubt; inactive = no such curve, though single readings can be large; an effect the other way counts as inactive or inconclusive.

SMILES	uPA surface inh	miR-21 reporter	TDP1 block	TDP1 cell CPT	TDP1 cell noCPT
O=C(CNc1ccc(C(F)(F)F)cc1)Nc1cccc(S(=O)(=O)N2CCCCC2)c1	-	-	-	?	16µM
COc1cc(/C=N/N=C2/NC(=O)C(CC(=O)O)S2)ccc1OCc1cccc(Cl)c1 (centres undefined)	0	0	0	0	0
CCOc1ccccc1NC(=O)c1c(NCc2ccc(OC)c(OC)c2OC)sc2c1CCC(C)C2 (centres undefined)	-	0	0	?	18µM
O=C(Cc1csc(-c2ccccc2)n1)NCc1ccc(F)cc1	0	0	0	0	0
CCc1ccc(C(=O)N2CCC(c3nc(-c4ccc(S(=O)(=O)N5CCCC5)cc4)no3)CC2)cc1	-	0	0	?	20.6µM
Cc1cccc(NC(=O)CN2CCc3cc4c(cc3C2C)OCCCO4)c1 (centres undefined)	0	0	0	?	?
COc1ccc(C2=NN(C(=O)c3cccs3)C(c3ccccc3O)C2)cc1 (centres undefined)	0	0	0	?	?
Cc1ccc(CSCCNC(=O)CSCc2ccc([N+](=O)[O-])cc2)cc1	-	0	0	0	?
CCOC(=O)N1CCC(NS(=O)(=O)c2ccc(NC(C)=O)c(Cl)c2)CC1	0	0	0	23µM	8.2µM
CC[C@@]1(O)C[C@H](O[C@H]2C[C@H](N(C)C)[C@H](O[C@H]3C[C@H](O)[C@H](O[C@H]4CCC(=O)[C@H](C)O4)[C@H](C)O3)[C@H](C)O2)c2c(cc3c(c2O)C(=O)c2c(O)cccc2C3=O)[C@H]1C(=O)OC	-	-	-	0.21µM	0.24µM
CCOc1ccc(N(C(=O)c2snc(C(N)=O)c2N)C(C(=O)NCC2CCCO2)c2ccc(C)o2)cc1 (centres undefined)	0	0	0	18µM	?
CCSC1=NC(C)(C)C=C(/C=C/c2ccc(Cl)cc2Cl)N1	0	0	0	?	16µM
O=C(N/N=C/c1sc2ccccc2c1O)c1cccc2ccccc12	0	0	0	2.59µM	5.17µM
CC(C)(C)c1ccc(-n2nc(C#N)c(Cl)cc2=O)cc1	0	?	0	3.66µM	2.91µM
Cc1cccc(C(=O)N/C(=C/c2ccco2)C(=O)N2CCCCCC2)c1	0	0	0	0	0
O=C(Nc1nccs1)c1sc2cc(Cl)ccc2c1Cl	0	0	0	?	?
COc1cccc(OC2(C)CCN(Cc3cccn3-c3nccs3)C2)c1 (centres undefined)	-	-	-	23.1µM	20.6µM
O=C(Nc1ccc(Br)cc1F)N1CC=C(c2c[nH]c3ccccc23)CC1	-	0	0	0.65µM	0.58µM
CCc1cccc(CC)c1-n1c(SCC(=O)c2c(N)n(C)c(=O)n(C)c2=O)nnc1-c1cccnc1	0	0	0	0	?
COc1ccc(-c2cc(C(F)(F)F)n3ncc(C(=O)N4CCCCC4c4cccnc4)c3n2)cc1 (centres undefined)	0	0	0	16µM	?
CCCCCCCC/C=C\CCCCCCCC(=O)NCc1ccc(O)c(OC)c1	-	-	0	3.3µM	?
O=C(CSc1cn(CC(=O)N2CCCCC2)c2ccccc12)Nc1ccccc1	-	0	0	0	?
O=C(CN1C(=O)/C(=C\c2cccc(Cl)c2)Sc2ccccc21)NCCCN1CCOCC1	0	0	0	23µM	23µM
COc1ccccc1N1CCN(C(=O)Cn2ncc3c2-c2cc(C)ccc2OC3)CC1	-	?	0	26µM	21µM
Cc1ccc(-c2cnc(C(O)c3cccc(Cl)c3)[nH]2)cc1 (centres undefined)	-	-	-	0	?
SMILES	uPA surface inh	miR-21 reporter	TDP1 block	TDP1 cell CPT	TDP1 cell noCPT
COc1ccc(NS(=O)(=O)c2ccc3oc(SC)nc3c2)cc1	0	0	-	12µM	9.2µM
Oc1cccc2c(CC(O)c3c[nH]c4ccccc34)ccnc12 (centres undefined)	-	-	-	?	11µM
Cc1cc(C(=O)N/N=C/c2ccc([N+](=O)[O-])s2)c2ccccc2n1	0	0	-	26µM	15µM
CSc1ccccc1OCc1cc(C(=O)N(C)CCn2nc(C)cc2C)no1	0	0	0	15µM	21µM
COc1ccc(Cl)cc1NC(=O)CN(C)C(=O)c1cn2ccccc2n1	11µM	-	0	?	?
COc1c(Cl)cc(Cl)cc1/C=N/NC(=O)c1nnn(-c2nonc2N)c1CN1CCC(C)CC1	0	0	0	15µM	?
COc1ccc(NC(C)C(=O)Nc2cccc(S(=O)(=O)N3CCOCC3)c2)cc1OC (centres undefined)	?	-	0	9.2µM	8.2µM
COc1ccc(C2/C(=C(/O)c3ccc(F)cc3)C(=O)C(=O)N2c2ccccn2)cc1OC (centres undefined)	0	0	-	?	23µM
Cc1nc2ccccc2c(=O)n1NC(=O)C1CC1	0	0	0	0	0
COc1ccc(NC(=O)CSc2nc(-c3ccco3)nc3cc(=O)[nH]n23)cc1	-	0	-	0	0
CC(=O)c1cccc(NC(=O)c2sc3nc4c(cc3c2N)CCCC4)c1	-	0	-	?	?
CCCCc1nc(C(N)=O)c2[nH]c(=O)n(-c3ccc(OC)cc3OC)c2n1	0	0	0	0	?
CCOc1cc(N2CCOCC2)c(OCC)cc1NC(=O)C(C)Oc1ccccc1 (centres undefined)	0	-	0	?	13µM
Cc1cncn1CCc1nc2c3ccccc3nc(SCC(=O)Nc3cccc(Cl)c3)n2n1	0	?	0	18.4µM	7.31µM
COc1ccc(Nc2ncnc3c2cnn3-c2ccccc2)cc1OC	0	0	0	?	0
Cc1cc(C)c2[nH]c(=O)c(C(c3nnnn3CC3CCCO3)N3CCC(C)CC3)cc2c1 (centres undefined)	-	0	0	?	?
Cc1nc(-c2ccc(F)cc2)sc1CCNC(=O)c1cccs1	-	0	0	21µM	?
COc1ccccc1NC(=O)NCc1ccccc1F	0	0	0	?	0
COc1ccc(-c2cc(C(F)F)n3ncc(C(=O)N4CCc5ccccc54)c3n2)cc1	?	?	0	3.7µM	2.1µM
CNC(=S)N/N=C/c1ccc(OCC(=O)Nc2c(C)cc(C)cc2C)c(OC)c1	0	0	0	21µM	?
O=C(CCN1C(=O)/C(=C/c2ccc(Cl)cc2)SC1=S)NC1C=CS(=O)(=O)C1 (centres undefined)	0	0	?	0	?
Cc1ccc(-n2nnc(-c3cc4ccccc4n3C)n2)cc1	0	0	0	0	0
